Holding throughout (assay): DAPPL (digital affinity profiling via proximity ligation, sequencing); 10 mM Tris-HCl pH 7.5, 50 mM NaCl, 1 mM DTT, 4% glycerol, room temperature, 30 min; GST-TFs on glutathione beads, 16-mer random dsDNA library, 0.1% formaldehyde crosslink after washing; high values mean tight binding
What all share (conditions): protein: recombinant; tags: N-terminal GST; dsDNA, one strand shown

Assay [1] has as its target T1, FLI1 (Homo sapiens, UniProt Q01543 1-452).
T1 sequence: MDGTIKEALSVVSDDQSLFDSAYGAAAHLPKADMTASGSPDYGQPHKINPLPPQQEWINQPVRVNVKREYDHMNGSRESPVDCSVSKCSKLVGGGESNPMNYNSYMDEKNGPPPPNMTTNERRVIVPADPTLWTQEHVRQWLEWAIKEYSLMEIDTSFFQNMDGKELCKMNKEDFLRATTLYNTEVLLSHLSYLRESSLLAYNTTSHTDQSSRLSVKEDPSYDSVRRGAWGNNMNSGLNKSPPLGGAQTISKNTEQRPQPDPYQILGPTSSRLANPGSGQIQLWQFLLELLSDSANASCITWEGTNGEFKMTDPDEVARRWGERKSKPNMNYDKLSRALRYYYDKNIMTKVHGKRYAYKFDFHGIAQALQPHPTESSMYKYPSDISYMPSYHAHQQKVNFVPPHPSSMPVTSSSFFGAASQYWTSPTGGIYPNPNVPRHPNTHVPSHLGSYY
Summed up:
(§1)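 Pools of DNA-barcoded human transcription factors, expressed in yeast as GST fusions on glutathione beads and combined with a tag-only sample, were incubated with 200 nmole of a 16-mer random double-stranded DNA library. Incubation took 30 min at room temperature in Tris/NaCl/DTT/glycerol buffer and was followed by washing, 0.1% formaldehyde crosslinking, proximity ligation (BsaI/T4 ligase, 1 h, 37 °C), PCR amplification and sequencing on an Illumina NextSeq500. Binding signal is the ratio of a hexamer's read frequency for a factor to its frequency for the tag-only sample.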

Assay [2] deals with T2, ELK1 (Homo sapiens, UniProt P19419 1-428).
T2 sequence: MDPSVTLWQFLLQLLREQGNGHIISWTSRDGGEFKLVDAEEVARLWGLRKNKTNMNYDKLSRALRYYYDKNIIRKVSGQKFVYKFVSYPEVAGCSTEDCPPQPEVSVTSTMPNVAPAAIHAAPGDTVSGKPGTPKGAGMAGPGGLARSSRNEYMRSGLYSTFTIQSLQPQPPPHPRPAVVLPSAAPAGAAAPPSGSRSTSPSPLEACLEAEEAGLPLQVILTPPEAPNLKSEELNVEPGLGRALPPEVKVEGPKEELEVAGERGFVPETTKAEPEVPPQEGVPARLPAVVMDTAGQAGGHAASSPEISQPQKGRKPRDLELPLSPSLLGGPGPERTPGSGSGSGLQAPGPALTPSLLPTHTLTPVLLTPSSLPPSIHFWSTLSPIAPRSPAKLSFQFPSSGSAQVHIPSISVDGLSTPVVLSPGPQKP
The gist of the method: as §1

Assay [3] deals with T3, GABPA (Homo sapiens, UniProt Q06546 1-454).
T3 sequence: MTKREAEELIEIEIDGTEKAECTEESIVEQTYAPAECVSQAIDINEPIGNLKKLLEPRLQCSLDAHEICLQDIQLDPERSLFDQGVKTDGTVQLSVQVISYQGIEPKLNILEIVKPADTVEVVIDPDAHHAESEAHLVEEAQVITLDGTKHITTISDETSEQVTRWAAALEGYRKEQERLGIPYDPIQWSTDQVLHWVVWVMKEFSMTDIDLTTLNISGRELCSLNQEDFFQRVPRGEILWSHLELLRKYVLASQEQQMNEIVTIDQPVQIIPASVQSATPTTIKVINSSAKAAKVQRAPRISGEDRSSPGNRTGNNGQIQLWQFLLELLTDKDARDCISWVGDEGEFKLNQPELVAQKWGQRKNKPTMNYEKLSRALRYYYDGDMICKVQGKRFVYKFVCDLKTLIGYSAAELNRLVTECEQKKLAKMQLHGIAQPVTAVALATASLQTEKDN
The gist of the method: as §1

Assay [4] concerns the target T4, ERG (Homo sapiens, UniProt P11308 1-479).
T4 sequence: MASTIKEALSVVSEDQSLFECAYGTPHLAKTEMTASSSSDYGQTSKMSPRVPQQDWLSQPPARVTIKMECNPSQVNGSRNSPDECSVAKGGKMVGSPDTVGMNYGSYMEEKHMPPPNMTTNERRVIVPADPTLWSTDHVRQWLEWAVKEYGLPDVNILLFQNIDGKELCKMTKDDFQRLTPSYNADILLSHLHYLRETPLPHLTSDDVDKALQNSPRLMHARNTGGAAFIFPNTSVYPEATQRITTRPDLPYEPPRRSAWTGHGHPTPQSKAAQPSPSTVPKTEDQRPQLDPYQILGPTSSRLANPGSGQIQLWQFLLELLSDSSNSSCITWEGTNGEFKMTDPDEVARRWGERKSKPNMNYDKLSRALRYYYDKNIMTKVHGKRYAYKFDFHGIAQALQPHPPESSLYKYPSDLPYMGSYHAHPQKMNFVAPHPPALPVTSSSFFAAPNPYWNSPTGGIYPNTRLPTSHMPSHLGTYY
Summed up: as §1

In assay [5] the target is ELF1 (Homo sapiens, UniProt P32519 1-619). Summed up: as §1
Assay [6] deals with T5, EHF (Homo sapiens, UniProt Q9NZC4 1-300).
T5 sequence: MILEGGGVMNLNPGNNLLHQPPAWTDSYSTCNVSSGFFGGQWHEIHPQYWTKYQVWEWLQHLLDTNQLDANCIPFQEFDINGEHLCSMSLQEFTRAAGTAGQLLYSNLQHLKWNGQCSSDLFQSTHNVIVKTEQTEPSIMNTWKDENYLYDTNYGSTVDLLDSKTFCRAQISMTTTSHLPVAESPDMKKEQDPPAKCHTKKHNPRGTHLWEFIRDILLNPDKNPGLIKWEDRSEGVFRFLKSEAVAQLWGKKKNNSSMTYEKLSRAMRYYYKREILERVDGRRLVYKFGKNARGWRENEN
The gist of the method:
as §1

The target in assay [7] is SPI1 (Homo sapiens, UniProt P17947 1-270). Summed up: as §1
Assay [8] concerns the target SPIB (Homo sapiens, UniProt Q01892 1-262). The gist of the method: as §1
The target in assay [9] is T6, FEV (Homo sapiens, UniProt Q99581 1-238).
T6 sequence: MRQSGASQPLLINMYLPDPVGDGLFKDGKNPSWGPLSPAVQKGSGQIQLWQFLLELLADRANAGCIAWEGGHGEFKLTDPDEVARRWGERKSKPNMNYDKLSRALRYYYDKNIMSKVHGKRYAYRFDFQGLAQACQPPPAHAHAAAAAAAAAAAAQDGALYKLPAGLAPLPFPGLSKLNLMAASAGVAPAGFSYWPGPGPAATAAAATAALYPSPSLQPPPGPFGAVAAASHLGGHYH
The gist of the method: as §1

Assay [10] deals with ETV5 (Homo sapiens, UniProt P41161 1-510). Summed up:
as §1

Assay [11] deals with T7, SPIC (Homo sapiens, UniProt Q8N5J4 1-248).
T7 sequence: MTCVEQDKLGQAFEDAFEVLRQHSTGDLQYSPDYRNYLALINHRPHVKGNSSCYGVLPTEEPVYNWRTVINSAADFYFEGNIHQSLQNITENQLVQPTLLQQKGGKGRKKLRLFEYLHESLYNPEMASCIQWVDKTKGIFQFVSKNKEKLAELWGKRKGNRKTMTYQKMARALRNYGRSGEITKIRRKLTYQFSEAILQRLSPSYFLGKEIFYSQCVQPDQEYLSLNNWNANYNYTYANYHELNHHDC
Summed up: as §1

Assay [12] has as its target ELF4 (Homo sapiens, UniProt Q99607 1-663). Summed up:
as §1

Assay [13] has as its target ETV1 (Homo sapiens, UniProt P50549 1-477). The gist of the method: as §1
Assay [14] deals with T8, ERF (Homo sapiens, UniProt P50548 1-548).
T8 sequence: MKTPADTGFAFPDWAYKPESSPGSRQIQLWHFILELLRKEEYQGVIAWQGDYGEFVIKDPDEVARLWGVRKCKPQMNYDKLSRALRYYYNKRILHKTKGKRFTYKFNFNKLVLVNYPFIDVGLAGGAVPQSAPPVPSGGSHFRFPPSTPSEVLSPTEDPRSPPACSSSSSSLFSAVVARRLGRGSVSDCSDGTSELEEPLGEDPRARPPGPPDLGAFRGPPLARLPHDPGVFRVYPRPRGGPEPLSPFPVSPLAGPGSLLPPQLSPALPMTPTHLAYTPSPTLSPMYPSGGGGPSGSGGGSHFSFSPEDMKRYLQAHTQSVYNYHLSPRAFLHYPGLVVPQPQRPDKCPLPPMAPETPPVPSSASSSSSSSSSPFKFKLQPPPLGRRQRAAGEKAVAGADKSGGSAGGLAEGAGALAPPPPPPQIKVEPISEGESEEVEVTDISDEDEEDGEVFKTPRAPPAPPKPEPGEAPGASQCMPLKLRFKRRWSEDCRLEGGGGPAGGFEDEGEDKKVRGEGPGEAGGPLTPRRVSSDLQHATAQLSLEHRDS
The gist of the method: as §1

Assay [15] deals with T9, ETV3L (Homo sapiens, UniProt Q6ZN32 1-361).
T9 sequence: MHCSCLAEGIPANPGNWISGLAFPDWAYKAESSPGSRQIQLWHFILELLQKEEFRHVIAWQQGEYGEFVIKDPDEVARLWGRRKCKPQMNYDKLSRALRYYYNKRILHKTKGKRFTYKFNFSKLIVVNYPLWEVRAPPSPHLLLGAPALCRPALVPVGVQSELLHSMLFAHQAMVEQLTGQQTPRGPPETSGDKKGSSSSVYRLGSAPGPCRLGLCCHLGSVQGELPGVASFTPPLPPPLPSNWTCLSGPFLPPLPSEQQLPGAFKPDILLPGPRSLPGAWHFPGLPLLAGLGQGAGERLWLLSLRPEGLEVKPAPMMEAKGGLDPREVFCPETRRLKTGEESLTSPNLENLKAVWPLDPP
The gist of the method: as §1

Assay [16] has as its target T10, ETS2 (Homo sapiens, UniProt P15036 1-469).
T10 sequence: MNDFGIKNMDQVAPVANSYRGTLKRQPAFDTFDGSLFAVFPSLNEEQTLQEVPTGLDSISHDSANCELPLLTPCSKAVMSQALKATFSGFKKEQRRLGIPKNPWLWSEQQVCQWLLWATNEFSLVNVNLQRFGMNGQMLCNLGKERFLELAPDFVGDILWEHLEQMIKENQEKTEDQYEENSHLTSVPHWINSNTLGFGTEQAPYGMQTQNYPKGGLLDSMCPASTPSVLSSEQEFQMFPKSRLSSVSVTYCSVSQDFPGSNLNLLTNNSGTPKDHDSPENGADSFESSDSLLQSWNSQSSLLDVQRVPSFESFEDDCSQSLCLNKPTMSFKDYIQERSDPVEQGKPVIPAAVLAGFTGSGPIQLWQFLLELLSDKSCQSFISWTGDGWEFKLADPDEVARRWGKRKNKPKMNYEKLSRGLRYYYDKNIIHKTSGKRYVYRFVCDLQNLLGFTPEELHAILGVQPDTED
The gist of the method:
as §1

The target in assay [17] is T11, SPDEF (Homo sapiens, UniProt O95238 1-335).
T11 sequence: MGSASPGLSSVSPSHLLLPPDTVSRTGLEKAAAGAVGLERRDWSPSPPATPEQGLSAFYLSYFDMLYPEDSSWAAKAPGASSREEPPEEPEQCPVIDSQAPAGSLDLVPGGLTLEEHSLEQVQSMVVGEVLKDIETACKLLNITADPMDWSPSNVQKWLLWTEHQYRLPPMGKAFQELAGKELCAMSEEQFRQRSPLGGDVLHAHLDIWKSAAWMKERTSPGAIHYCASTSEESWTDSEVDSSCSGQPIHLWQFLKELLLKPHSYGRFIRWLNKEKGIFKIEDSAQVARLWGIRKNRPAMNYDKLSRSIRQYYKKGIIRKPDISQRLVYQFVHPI
The gist of the method:
as §1

Assay [18] addresses T12, ELF5 (Homo sapiens, UniProt Q9UKW6-2 1-255).
T12 sequence: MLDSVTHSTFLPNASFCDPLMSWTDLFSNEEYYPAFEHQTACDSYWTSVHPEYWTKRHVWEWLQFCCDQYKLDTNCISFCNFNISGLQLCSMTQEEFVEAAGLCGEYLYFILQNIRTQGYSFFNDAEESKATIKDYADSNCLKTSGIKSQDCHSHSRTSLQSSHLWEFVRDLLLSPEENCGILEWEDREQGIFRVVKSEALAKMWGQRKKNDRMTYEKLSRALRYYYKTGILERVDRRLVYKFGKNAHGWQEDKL
The gist of the method:
as §1

In assay [19] the target is T13, ETV3 (Homo sapiens, UniProt P41162-2 1-143).
T13 sequence: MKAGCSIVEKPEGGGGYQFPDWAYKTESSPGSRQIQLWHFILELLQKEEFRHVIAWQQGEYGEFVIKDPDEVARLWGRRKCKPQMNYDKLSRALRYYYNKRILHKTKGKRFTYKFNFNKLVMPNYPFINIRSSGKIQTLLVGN
Summed up:
as §1

Assay [20] deals with ETV6 (Homo sapiens, UniProt P41212 1-452). Summed up:
as §1

Sequence of SPIB (Q01892 whole entry): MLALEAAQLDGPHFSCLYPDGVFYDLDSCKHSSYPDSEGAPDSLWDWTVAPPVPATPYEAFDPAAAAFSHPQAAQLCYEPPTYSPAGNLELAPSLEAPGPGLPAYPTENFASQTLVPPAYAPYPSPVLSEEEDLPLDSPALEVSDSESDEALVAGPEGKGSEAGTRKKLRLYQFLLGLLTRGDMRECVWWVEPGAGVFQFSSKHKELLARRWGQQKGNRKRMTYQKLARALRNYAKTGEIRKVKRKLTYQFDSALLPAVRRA
Sequence of ELF1 (P32519 whole entry): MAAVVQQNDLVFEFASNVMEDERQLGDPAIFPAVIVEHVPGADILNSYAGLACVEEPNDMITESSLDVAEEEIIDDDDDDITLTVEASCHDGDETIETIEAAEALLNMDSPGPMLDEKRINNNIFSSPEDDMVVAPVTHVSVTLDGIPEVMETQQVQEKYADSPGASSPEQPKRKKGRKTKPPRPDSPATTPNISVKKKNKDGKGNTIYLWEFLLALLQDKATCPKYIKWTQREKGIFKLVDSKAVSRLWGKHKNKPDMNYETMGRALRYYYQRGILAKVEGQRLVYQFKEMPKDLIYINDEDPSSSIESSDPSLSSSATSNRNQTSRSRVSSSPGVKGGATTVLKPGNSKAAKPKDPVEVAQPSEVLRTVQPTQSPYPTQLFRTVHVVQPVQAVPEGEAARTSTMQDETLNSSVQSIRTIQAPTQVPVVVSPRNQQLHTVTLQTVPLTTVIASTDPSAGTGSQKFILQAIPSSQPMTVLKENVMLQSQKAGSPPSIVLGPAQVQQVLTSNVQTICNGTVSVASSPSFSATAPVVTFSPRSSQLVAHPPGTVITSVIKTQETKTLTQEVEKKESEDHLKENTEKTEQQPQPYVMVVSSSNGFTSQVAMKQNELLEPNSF
Sequence of ETV6 (P41212 whole entry): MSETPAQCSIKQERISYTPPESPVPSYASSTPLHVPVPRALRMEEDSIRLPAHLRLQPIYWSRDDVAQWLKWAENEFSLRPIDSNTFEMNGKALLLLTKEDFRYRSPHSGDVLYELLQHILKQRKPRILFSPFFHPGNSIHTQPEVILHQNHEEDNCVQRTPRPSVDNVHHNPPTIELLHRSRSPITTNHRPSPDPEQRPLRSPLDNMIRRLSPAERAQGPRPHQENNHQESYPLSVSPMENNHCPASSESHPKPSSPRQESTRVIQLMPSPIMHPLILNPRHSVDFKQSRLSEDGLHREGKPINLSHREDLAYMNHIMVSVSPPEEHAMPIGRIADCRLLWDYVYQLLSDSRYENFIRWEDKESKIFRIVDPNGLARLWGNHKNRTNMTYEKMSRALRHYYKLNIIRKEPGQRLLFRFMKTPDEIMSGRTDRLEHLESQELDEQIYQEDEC
Sequence of ETV5 (P41161 whole entry): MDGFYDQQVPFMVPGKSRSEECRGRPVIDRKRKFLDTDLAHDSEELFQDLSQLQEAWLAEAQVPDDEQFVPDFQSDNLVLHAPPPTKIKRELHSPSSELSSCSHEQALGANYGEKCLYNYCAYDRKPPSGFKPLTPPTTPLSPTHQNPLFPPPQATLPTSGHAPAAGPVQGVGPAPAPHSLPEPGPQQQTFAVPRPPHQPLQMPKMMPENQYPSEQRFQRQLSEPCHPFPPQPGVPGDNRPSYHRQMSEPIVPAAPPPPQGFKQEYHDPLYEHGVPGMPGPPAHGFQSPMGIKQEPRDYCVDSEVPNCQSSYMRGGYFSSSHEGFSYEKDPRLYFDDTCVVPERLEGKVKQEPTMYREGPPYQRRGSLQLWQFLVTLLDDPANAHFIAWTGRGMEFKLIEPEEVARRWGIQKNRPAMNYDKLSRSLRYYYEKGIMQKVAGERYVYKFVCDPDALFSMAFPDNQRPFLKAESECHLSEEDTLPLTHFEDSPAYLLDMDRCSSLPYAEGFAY
Sequence of ELF4 (Q99607 whole entry): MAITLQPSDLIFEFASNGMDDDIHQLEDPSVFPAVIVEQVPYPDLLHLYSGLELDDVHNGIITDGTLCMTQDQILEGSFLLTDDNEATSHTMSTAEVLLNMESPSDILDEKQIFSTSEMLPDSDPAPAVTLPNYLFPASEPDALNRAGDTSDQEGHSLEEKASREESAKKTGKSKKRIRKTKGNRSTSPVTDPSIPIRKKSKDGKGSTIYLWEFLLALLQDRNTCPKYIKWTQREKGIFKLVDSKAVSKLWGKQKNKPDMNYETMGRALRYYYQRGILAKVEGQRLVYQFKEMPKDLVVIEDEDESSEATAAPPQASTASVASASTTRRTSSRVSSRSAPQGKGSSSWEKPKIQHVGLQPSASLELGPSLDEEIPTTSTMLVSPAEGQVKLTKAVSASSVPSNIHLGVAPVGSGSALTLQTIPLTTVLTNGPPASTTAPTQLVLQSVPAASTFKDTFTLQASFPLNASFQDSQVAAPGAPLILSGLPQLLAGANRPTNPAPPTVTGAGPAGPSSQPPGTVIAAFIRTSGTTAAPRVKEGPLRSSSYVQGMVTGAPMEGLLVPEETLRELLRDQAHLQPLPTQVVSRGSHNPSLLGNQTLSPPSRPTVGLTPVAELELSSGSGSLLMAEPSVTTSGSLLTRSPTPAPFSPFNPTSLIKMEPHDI
Sequence of ETV1 (P50549 whole entry): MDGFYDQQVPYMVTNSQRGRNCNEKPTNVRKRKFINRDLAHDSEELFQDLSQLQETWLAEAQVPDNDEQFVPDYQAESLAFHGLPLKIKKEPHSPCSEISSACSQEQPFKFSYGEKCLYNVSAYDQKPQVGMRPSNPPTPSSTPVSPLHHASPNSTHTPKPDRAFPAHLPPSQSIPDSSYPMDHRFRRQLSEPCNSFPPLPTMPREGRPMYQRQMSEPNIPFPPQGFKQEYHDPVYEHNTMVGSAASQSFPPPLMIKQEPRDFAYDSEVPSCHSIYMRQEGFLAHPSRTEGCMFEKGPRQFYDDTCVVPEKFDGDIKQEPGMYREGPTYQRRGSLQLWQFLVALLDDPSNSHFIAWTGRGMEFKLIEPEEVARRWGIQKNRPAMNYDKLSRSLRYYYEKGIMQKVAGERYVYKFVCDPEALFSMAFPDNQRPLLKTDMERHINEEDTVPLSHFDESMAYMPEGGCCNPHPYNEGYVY

On to AAACCG, for which the binding signal in assay [1] was 1.05 fold enrichment (6-mer frequency, TF over GST control); in assay [2], 1.05 fold enrichment (6-mer frequency, TF over GST control); in assay [3], 1.07 fold enrichment (6-mer frequency, TF over GST control); in assay [4], 1.13 fold enrichment (6-mer frequency, TF over GST control); in assay [5] it was 1.12 fold enrichment (6-mer frequency, TF over GST control); in [6] it was 1.08 fold enrichment (6-mer frequency, TF over GST control). The binding signal in assay [7] was 1.25 fold enrichment (6-mer frequency, TF over GST control); in assay [8], 1.05 fold enrichment (6-mer frequency, TF over GST control); in [9], 1.33 fold enrichment (6-mer frequency, TF over GST control); in [10], 1.07 fold enrichment (6-mer frequency, TF over GST control); in assay [11], 1.05 fold enrichment (6-mer frequency, TF over GST control); in assay [12] it was 1.07 fold enrichment (6-mer frequency, TF over GST control). Further, the binding signal in [13] is 1.18 fold enrichment (6-mer frequency, TF over GST control); in assay [14], 1.1 fold enrichment (6-mer frequency, TF over GST control); in [15], 1.06 fold enrichment (6-mer frequency, TF over GST control); in assay [16] it was 1 fold enrichment (6-mer frequency, TF over GST control); in [17], 1.11 fold enrichment (6-mer frequency, TF over GST control); in assay [18], 1.02 fold enrichment (6-mer frequency, TF over GST control). For the same sequence, the binding signal in [19] was 1.08 fold enrichment (6-mer frequency, TF over GST control); in assay [20], 1.05 fold enrichment (6-mer frequency, TF over GST control).

The values are drawn from publication PMC7862700, “An all-to-all approach to the identification of sequence-specific readers for epigenetic DNA modifications on cytosine”.
